# Measured values: PubChem BioAssay
# Active and inactive are the calls of the source. Unless noted, no rule for the calls is given here.
# What was measured:
# [1] = compounds binding Alexa647 anti-His antibody – biochemical, small-molecule microarray, 635 nm fluorescence, artefact control for SMM control protein annotation, primary screen (AID 1128); settings: higher = more signal;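 also: score merges feature fluorescence with signal-to-noise for each printed compound spot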
# [2] = system: Human papillomavirus type 1a E7 protein (residues 1-88); assay: HPV1a E7 small-molecule binders, primary screen, biochemical, small-molecule microarray, residues 1-88, 635 nm (AID 1129); settings: small-molecule microarray binding, fluorescence 635 nm; higher = more signal
# [3] = molecular target: Focal adhesion kinase 1 (Homo sapiens) (UniProt Q05397); assay: PTK2 protein binding on printed compound slides – biochemical, small-molecule microarray, 635/667 nm fluorescence, BSA, DTT, primary screen (AID 1130); settings: 635 nm fluorescence, higher = more signal;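 also: composite of spot emission at 667 nm and signal to noise over triplicate slides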
# [4] = system: Fibrinogen (Alexa647-labelled); assay: Alexa647-fibrinogen binding to printed small molecules – biochemical, small-molecule microarray, 635/667 nm fluorescence, artefact control for SMM control-protein annotation, profiling panel (AID 1131); settings: fibrinogen-A647 binding fluorescence, higher = more signal;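 also: z-score merges 667 nm fluorescence with per-spot signal-to-noise over triplicate slides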
# [5] = molecular target: Follistatin (Homo sapiens) (UniProt P19883); assay: FST protein binding to printed compounds – biochemical, small-molecule microarray, 635/667 nm fluorescence, primary screen (AID 1132); settings: 635 nm fluorescence, higher = more signal
# [6] = molecular target: Fibroblast growth factor 2 (Homo sapiens) (UniProt P09038); assay: basic fibroblast growth factor binding to printed compounds – biochemical, small-molecule microarray, 635/667 nm fluorescence, primary screen (AID 1133); settings: FGF2, fluorescence 635/667, higher = more signal
# [7] = JC-1 mitochondrial potential readout, lung cancer cells – cell-based, A549, JC-1 fluorescence, basal, 24 h, 100 nL, profiling panel (AID 1138); settings: higher = more signal;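 also: A549 lung adenocarcinoma cells under basal conditions with no added stimulus; test concentration not given here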
# Lefty1 = Lefty1 protein binding to printed compounds – biochemical, small-molecule microarray, 635/667 nm fluorescence, primary screen (AID 1139); settings: fluorescence 635/667, higher = more signal
# [8] = system: wheat germ agglutinin (Triticum aestivum), Alexa647-labelled; assay: Alexa647-WGA lectin binding to printed small molecules – biochemical, small-molecule microarray, 635/667 nm fluorescence, artefact control for SMM control-protein annotation, profiling panel (AID 1140); settings: WGA-A647 binding, 635 nm fluorescence, higher = more signal;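 also: score merges 667 nm feature emission with signal to noise over triplicate slides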
# [9] = molecular target: Luciferin 4-monooxygenase (Photinus pyralis) (UniProt P08659); assay: inhibition of purified Photinus pyralis luciferase – biochemical, luminescence, purified enzyme, 2006 set, primary screen (AID 1141); settings: purified firefly luciferase, SteadyGlo luminescence, 30 min; higher = more signal, called active from +8 up or from −8 down;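 also: cell-free assay with purified firefly luciferase at 100 ng per well in PBS; test concentration not given here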
# [10] = system: Wnt5a (protein binding on small-molecule microarray); assay: small molecules binding Wnt5a protein – biophysical, small-molecule microarray, 635/667 nm fluorescence, primary screen (AID 1142); settings: 635 nm fluorescence, higher = more signal;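 also: fluorescence read at 667 nm with signal to noise per printed feature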
# [11] = ATP-based viability of Huh7 replicon cells – cell-based, CellTiter-Glo luminescence, basal, 48 h, cytotoxicity control for HCV replication inhibitor project, primary screen (AID 1143); settings: higher = more signal, called active from +8 up or from −8 down;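 also: Huh7 hepatoma cells carrying a hepatitis C replication reporter with no stimulus; test concentration not given here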
# [12] = Pseudomonas biofilm growth suppression – PAO1 strain, BacTiter-Glo luminescence, LB-PBS, primary screen (AID 1144); settings: P. aeruginosa PAO1 biofilm, 12 h, higher = more signal
# [13] = basal CRE-LacZ reporter activity in PC12 – cell-based, unstimulated, primary screen (AID 1145); settings: no forskolin, luminescence, 4.5 h, higher = more signal, called active from +8 up or from −8 down
# [14] = forskolin-driven CRE-LacZ activity in PC12 – cell-based, CRE-LacZ reporter, forskolin-stimulated, primary screen (AID 1146); settings: luminescence, 4.5 h, higher = more signal, called active from +8 up or from −8 down;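 also: PC12 cells with 6xCRE LacZ reporter stimulated by forskolin 10 µM; beta-galactosidase reporter signal reflecting CREB driven transcription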
# [15] = molecular target: Streptavidin (Streptomyces avidinii) (UniProt P22629); assay: compounds binding control protein streptavidin – biophysical, small-molecule microarray, 635/667 nm fluorescence, artefact control for SMM compound annotation, primary screen (AID 1147); settings: higher = more signal;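 also: signal reflects streptavidin binding to arrayed compounds as a control protein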
# [16] = probe aInhba binding on compound microarray – biochemical, small-molecule microarray, 635/667 nm fluorescence, primary screen (AID 1148); settings: higher = more signal;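 also: score merges 667nm spot fluorescence with signal-to-noise for antibody binding to printed compounds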
# Torsin-1A (Homo sapiens) [17] = molecular target: Torsin-1A (Homo sapiens) (UniProt O14656); assay: TOR1A wild-type binding on microarray – cell lysate, small-molecule microarray, lysate, 635/667 nm, primary screen (AID 1149); settings: COS7 hTOR1A-WT lysate, 635 nm fluorescence, higher = more signal
# Torsin-1A (Homo sapiens) [18] = molecular target: Torsin-1A (Homo sapiens) (UniProt O14656); assay: torsin A mutant lysate binding on microarrays – cell lysate, small-molecule microarray, COS7 lysate, 635/667 nm fluorescence, primary screen (AID 1150); settings: COS7 hTOR1A mutant lysate, 635 nm fluorescence, higher = more signal;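 also: score pools 667 nm emission and signal to noise measuring lysate protein binding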
# [19] = system: Sonic hedgehog protein (Shh); assay: Sonic hedgehog microarray binding compounds – biochemical, small-molecule microarray, 635/667 nm fluorescence, primary screen (AID 1151); settings: 635 nm fluorescence, higher = more signal;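 also: Shh protein binding to compounds spotted on small-molecule microarray slides; score combines spot fluorescence intensity with signal-to-noise across triplicate slides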
# Sequence of Streptavidin (Streptomyces avidinii) (P22629 whole entry, looked up): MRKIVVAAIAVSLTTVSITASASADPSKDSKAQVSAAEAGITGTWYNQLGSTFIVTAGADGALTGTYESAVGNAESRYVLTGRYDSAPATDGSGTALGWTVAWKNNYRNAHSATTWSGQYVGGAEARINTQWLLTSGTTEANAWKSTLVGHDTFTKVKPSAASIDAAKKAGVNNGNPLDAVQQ
# Sequence of Torsin-1A (Homo sapiens) (O14656 whole entry, looked up): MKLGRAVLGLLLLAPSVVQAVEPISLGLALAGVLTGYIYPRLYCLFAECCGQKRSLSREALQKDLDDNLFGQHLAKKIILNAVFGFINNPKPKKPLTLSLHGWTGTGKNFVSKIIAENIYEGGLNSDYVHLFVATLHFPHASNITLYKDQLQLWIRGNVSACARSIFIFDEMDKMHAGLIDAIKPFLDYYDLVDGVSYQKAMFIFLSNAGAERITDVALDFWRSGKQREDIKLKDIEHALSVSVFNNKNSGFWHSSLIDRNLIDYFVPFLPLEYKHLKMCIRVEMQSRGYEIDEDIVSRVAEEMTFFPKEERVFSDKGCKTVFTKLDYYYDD
# Sequence of Focal adhesion kinase 1 (Homo sapiens) (Q05397 whole entry, looked up): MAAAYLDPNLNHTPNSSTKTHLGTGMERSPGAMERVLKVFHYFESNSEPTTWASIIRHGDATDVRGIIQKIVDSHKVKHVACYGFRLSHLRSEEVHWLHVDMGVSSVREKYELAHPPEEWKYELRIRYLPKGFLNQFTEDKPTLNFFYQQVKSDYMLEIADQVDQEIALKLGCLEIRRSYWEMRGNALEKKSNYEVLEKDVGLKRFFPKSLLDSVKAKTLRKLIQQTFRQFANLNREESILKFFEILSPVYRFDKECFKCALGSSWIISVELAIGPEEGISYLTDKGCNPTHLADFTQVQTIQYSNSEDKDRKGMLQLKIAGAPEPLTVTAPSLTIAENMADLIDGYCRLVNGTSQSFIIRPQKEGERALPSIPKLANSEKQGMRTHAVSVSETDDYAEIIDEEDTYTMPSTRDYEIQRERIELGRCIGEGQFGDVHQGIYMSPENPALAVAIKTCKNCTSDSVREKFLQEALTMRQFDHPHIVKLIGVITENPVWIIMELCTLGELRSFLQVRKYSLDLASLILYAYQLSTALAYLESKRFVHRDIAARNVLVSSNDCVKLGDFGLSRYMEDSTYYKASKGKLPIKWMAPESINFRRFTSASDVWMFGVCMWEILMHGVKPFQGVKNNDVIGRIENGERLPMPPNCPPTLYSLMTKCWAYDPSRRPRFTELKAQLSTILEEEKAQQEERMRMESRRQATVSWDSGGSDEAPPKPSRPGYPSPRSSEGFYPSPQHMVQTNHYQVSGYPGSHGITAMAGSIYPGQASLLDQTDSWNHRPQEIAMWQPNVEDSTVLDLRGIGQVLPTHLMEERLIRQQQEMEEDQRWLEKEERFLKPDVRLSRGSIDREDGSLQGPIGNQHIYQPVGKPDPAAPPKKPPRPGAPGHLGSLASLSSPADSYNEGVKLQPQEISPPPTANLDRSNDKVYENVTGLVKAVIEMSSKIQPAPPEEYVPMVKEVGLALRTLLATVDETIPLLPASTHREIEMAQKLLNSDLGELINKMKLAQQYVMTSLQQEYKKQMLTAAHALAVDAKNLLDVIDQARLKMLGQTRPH
# Sequence of Luciferin 4-monooxygenase (Photinus pyralis) (P08659 whole entry, looked up): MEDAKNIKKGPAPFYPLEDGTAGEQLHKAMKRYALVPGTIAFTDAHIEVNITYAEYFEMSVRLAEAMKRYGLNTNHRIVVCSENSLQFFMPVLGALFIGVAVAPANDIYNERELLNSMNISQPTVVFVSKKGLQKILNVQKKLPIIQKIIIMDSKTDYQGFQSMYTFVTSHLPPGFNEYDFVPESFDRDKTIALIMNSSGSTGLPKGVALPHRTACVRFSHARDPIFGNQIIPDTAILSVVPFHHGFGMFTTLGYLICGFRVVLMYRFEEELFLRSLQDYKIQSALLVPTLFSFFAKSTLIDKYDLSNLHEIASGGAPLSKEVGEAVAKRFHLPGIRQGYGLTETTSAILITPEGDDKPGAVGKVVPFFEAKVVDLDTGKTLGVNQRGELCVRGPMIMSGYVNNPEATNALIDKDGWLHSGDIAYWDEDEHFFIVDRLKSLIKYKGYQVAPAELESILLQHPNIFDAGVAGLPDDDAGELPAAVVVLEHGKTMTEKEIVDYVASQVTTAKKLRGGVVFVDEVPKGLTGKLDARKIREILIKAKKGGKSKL
# Sequence of Fibroblast growth factor 2 (Homo sapiens) (P09038 whole entry, looked up): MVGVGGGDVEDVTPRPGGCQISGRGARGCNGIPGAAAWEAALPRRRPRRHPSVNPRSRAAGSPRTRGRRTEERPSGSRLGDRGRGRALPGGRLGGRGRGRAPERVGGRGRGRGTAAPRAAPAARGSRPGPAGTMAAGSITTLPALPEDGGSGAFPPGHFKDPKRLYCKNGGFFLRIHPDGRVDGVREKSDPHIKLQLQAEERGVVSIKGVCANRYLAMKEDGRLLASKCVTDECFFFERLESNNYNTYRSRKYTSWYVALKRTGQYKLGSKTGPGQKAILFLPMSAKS
# Sequence of Follistatin (Homo sapiens) (P19883 whole entry, looked up): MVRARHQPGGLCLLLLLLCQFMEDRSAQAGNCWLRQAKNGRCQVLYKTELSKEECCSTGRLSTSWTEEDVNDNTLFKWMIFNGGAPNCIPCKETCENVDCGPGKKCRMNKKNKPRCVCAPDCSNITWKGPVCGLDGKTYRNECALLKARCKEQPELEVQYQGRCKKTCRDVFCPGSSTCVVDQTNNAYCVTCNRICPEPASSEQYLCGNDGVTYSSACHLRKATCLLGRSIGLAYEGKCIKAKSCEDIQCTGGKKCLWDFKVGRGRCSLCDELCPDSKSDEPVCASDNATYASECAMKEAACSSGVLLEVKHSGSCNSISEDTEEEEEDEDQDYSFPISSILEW
Structure (SMILES),composite z-score [1],composite z-score [2],composite z-score [3],composite z-score [4],composite z-score [5],composite z-score [6],z-score [7],composite z-score (Lefty1),composite z-score [8],z-score [9],composite z-score [10],z-score [11],z-score [12],z-score [13],z-score [14],composite z-score [15],composite z-score [16],composite z-score (Torsin-1A (Homo sapiens) [17]),composite z-score (Torsin-1A (Homo sapiens) [18]),composite z-score [19]
C[C@]1(C(=O)NCC(F)(F)F)c2ccccc2C(=O)N(Cc2cc(F)cc(C(F)(F)F)c2)[C@H]1c1ccc(CO)cc1,-0.99,0.105,-0.0984,0.0953,1.24,0.261,-1.8,-0.273,-0.0396,0.408 (inactive),0.0343,-4.86 (inactive),-0.704 (inactive),0.324 (inactive),0.486 (inactive),-0.388,-0.128,0.135,0.527,0.394
C=CC[C@@]1(C(=O)NCc2ccccc2)N=C(c2ccc(OCCCO)cc2)O[C@@H]1c1ccccc1CN=[N+]=[N-],1.8,1.22,1.06,0.995,1.29,-0.204,0.903,-0.0518,0.888,-0.876 (inactive),0.521,-3.66 (inactive),-0.315 (inactive),3.13 (inactive),2.93 (inactive),0.579,0.122,-0.805,0.287,-0.629
CN1C(=O)C2C(C1=O)C1C=C(c3ccc(CO)cc3)C2C(C2CC2)N1Cc1sc2ccccc2c1Cl (stereo not given),3.31,1.26,1.89,0.982,0.968,1.06,2.26,0.453,1.25,-1.75 (inactive),0.567,-3.96 (inactive),0.277 (inactive),2.75 (inactive),-0.825 (inactive),2.1,0.432,1.08,1.57,0.25
O=C1O[C@H](c2ccccc2)[C@H](c2ccccc2)N2[C@H]1[C@@H](C(=O)NC[C@H](O)c1ccccc1)[C@]1(C(=O)Nc3ccc(C#CC4=CCCCC4)cc31)[C@H]2c1ccc(O)cc1,1.86,1.17,0.191,0.826,1.35,1.59,-1.38,0.82,0.331,-1.5 (inactive),0.688,-5.36 (inactive),-0.354 (inactive),-0.602 (inactive),-0.912 (inactive),0.758,0.121,0.769,1.08,1.51
O=C1C2C=CC(C(O)c3ccc(-c4ccccc4)s3)N(Nc3ccccc3F)C2C(=O)N1c1ccccc1 (stereo not given),1.29,1.21,0.816,0.997,1.18,1.16,-1.12,0.133,0.994,-0.324 (inactive),0.26,0.0093 (inactive),-0.729 (inactive),0.629 (inactive),0.383 (inactive),1.06,-0.205,0.254,0.404,0.433
O=C(NCC(F)(F)F)[C@@H]1c2ccccc2C(=O)N(Cc2ccccc2)[C@H]1c1ccc(CO)cc1,1.52,-1.3,-0.813,-1.17,-1.25,-1.34,0.764,-1.57,-0.595,-0.363 (inactive),-0.18,-0.223 (inactive),-0.0791 (inactive),-0.269 (inactive),-0.461 (inactive),-0.27,-0.214,0.111,0.0036,-0.911
O=C1OCCC=C[C@H]2OC34C=CCN(c5ccc6ccccc6c5)C(=O)[C@H]3N(CCCCCCO)C(=O)[C@@H]4C12 (stereo not given in full),-0.365,-0.992,-0.0504,-0.771,-0.761,-0.97,1.48,-0.61,-0.451,-1.2 (inactive),-0.315,-0.211 (inactive),-0.0556 (inactive),0.0605 (inactive),0.771 (inactive),-1.1,-0.179,2.39,2.75,-0.305
COC(=O)[C@@]1(Cc2ccccc2)[C@H]2c3cc(C(=O)N(C)C)n(Cc4cc(F)c(F)c(F)c4)c3C[C@H]2CN1C(=O)c1ccccc1,2.19,1.22,0.692,0.832,0.83,-0.311,-0.322,-0.807,0.418,1.78 (inactive),0.312,-3.19 (inactive),0.301 (inactive),0.0109 (inactive),-0.214 (inactive),0.773,0.681,0.0663,0.12,-0.578
O=C1OCC=C[C@H]2OC34C=CCN(c5ccc6ccccc6c5)C(=O)[C@H]3N(CCO)C(=O)[C@@H]4[C@@H]12 (stereo not given in full),0.0061,-0.785,-0.415,-1.22,-1.05,-2.06,1.51,-0.455,-1.18,-0.646 (inactive),-1.26,-0.168 (inactive),1.89 (inactive),1.14 (inactive),0.492 (inactive),-0.74,-0.0427,-2.04,-2.02,-0.25
COC(=O)[C@@]1(Cc2ccc(OC)cc2)[C@H]2c3cc(C(=O)N4CCCC4)n(CCc4ccccn4)c3C[C@H]2CN1C(=O)c1ccccc1,0.0421,0.201,0.579,0.821,-0.29,-0.676,-1.29,-0.91,0.0844,2.15 (inactive),-0.249,-0.784 (inactive),-0.304 (inactive),0.201 (inactive),0.404 (inactive),0.698,-0.0332,-0.166,1.1,0.429
